Most compounds without a hit are left out; they make up all but 0.75% or so of the library.
TCR act – activators of T cell receptors | primary human leukocytes, anti-CD3, IL-2 HTRF, 48 h | AID 504894 | Potency, µM (titrated, usually from 9.22 µM), without a hit: at the highest dose activation of IL-2 secretion, usual class: activators | 330,000 tested, under 10 active; note: % of control where 0% means no effect
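Primary human leukocytes incubated 48 hr with anti-CD3 beads plus compound, without co-stimulation. Secreted IL-2 measured by HTRF (europium cryptate/d2 anti-IL-2 pair, 320 nm excitation, 665 nm emission).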
PKM2 activator – activators of human pyruvate kinase M2 | P14618 | 0.34% of 260,000 active | purified PKM2, Kinase-Glo ATP luminescence, activation; response scale: 0% is enzyme alone, no compound | Potency, µM (titrated, usually from 57.5 µM), inactives show at the top dose activation, hits mostly activators; note: potency is the fitted concentration of half-maximal effect; % is set by controls: 0 for no effect and ±100 for the full control effect; nearly all actives have a fitted effect of over 55% in size
Target sequence (P14618 whole entry, looked up): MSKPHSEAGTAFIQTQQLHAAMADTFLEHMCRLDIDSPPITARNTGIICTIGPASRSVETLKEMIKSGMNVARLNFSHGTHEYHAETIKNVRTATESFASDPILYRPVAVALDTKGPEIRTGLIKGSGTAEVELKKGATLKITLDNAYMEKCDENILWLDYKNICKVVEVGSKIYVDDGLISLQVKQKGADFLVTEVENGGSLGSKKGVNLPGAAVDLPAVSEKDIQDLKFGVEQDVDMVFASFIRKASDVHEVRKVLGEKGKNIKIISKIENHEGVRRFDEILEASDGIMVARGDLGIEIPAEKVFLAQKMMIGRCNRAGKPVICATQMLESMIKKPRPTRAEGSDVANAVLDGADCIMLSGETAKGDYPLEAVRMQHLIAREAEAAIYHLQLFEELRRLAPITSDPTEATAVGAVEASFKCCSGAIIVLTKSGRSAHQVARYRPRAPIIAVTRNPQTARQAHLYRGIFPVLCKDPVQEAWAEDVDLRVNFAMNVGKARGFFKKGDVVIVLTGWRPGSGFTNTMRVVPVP
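Kinase-Glo luminescence reports ATP generated from ADP (0.1 mM) and PEP (0.5 mM) by purified hPK-M2 after 1 h at room temperature, pH 7.2 imidazole buffer; intermediate enzyme activity allows detecting inhibitors and activators.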
uPA surface inh – cell surface uPA generation inhibition | cell surface uPA generation assay, qHTS | Potency, µM (highest dose often 38.3 µM), for the others: top-dose activity change, negative = inhibition, actives largely listed as inhibitors | 0.31% of 330,000 active | AID 540303; active = well fitted inhibition curve with a large enough effect; inconclusive = small, poorly fitted or top-dose-only effect; inactive = no such curve, though single readings can be large or run the other way; tested in mouse RAW 264.7 cells; note: potency is the fitted concentration of half-maximal effect; % is set by controls: 0 for no effect and ±100 for the full control effect; nearly all actives have a fitted effect of over 55% in size
TSHR antagonist – blocks TSH signaling through the human TSH receptor. TSHR-expressing cells, TSH-stimulated cAMP HTRF, 2 h; active compounds read low. activity change, negative = inhibition, % at 11.5 µM. P16473. 0.2% of 330,000 active;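 active = activity change below a set negative limit, meaning inhibition stronger than a set level, cut at about -70% in these data; inconclusive = activity change between two set negative limits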; note: % is set by controls: 0 for no effect and ±100 for the full control effect
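TSHR-expressing cells were treated with compounds, then stimulated with TSH at EC80 (4nM final) for 2 hours at 37 deg C. Cellular cAMP was measured by HTRF competition between lysate cAMP and cAMP-d2 for a cryptate-labelled anti-cAMP antibody.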
* marks the source's active call; other numbers are inactive results; u = inconclusive; x = no result shown; [ ] = another dose, or the depositor's remark. Unless noted, calls come from the whole dose curve; as a rule, active = well fitted curve in the direction sought with a large enough effect; inconclusive = small, poorly fitted or top-dose-only effect, or another doubt; inactive = no such curve, though single readings can be large; an effect the other way counts as inactive or inconclusive.

SMILES	TCR act	PKM2 activator	uPA surface inh	TSHR antagonist
Cc1ccc(C#CC[N+]2(CC#Cc3ccc(C)cc3)CCCCC2)cc1	12%[46.1 µM]	2%	7.1µM*	2
CC(C)(C)c1ccc(Oc2ccc(NC(=O)c3ccco3)cn2)cc1	-1%	10%	1.3µM*	-36
N#Cc1c(N2CCN(c3ccc([N+](=O)[O-])cc3)CC2)[n+](=O)c2ccc(Cl)cc2n1[O-]	2%	x	-7%	x
COC(=O)c1ccc(-c2noc(CN(C)CCC3CCCCO3)n2)cc1 (stereo not drawn)	-20%	0.2µM*	-1%	u
COc1ccccc1NC(=O)c1[nH]c(C)c(C(C)=O)c1C	24%	7%	-4%	-2
COc1ccc(/C=C(\C#N)C(=O)N=CN(C)C)cc1	-3%	x	-2%	-8
CCOC(=O)c1ccc(NC(=O)c2nc(S(=O)(=O)Cc3ccccc3)ncc2Cl)cc1	-1%	x	-3%	u
O=S(=O)(c1ccccc1)c1ccc(NCc2ccco2)cc1	2%	32µM*	x	-6
Cc1cc(=O)n2c3c(sc2n1)C(=O)N(Cc1ccccc1)C3=O	x	28µM*	x	-5
Cn1c(=O)n(C)c2cc(S(=O)(=O)Nc3cc(Cl)ccc3O)ccc21	-7%	13µM*	-6%	-14
O=C(/C=C1\C(=O)Nc2ccccc21)/C=C1\C(=O)Nc2ccccc21	-148%	1.4µM*	u	1
O=[N+]([O-])c1ccc(NC(=S)NCCc2ccc(Cl)cc2)cc1	-4%	-12%	-11%	-75*
CCc1cccc(CC)c1NC(=S)NCCc1ccc(O)c(O)c1	0%	22µM*	u	1
O=C1CC(c2ccc(OCCCCCOc3ccc(C4CC(=O)NC4=O)cc3)cc2)C(=O)N1 (stereo not drawn)	-2%	14µM*	-1%	-15
Cc1cc(C)nc(Nc2ccccc2F)n1	x	-1%	3%	18
O=C(CS(=O)c1ccc(C(F)(F)F)cc1[N+](=O)[O-])Oc1ccccc1 (stereo not drawn)	-5%	5%	-15%	-71*
CC(=O)OCCCNc1cc(Sc2nc3ccccc3s2)c2nonc2c1[N+](=O)[O-]	-4%	11%	-2%	-4
CC(C)(C)c1ccc(C(=O)NNC(=O)CCC(=O)Nc2ccccc2)cc1	2%	-5%	1%	-2
Cc1cccc(/C=N/Nc2ccc3ccccc3n2)c1	6%	-8%	8.9µM*	-1
Cc1cccc(NC(=O)C2CCCN(C(=O)Nc3ccc(F)cc3)C2)c1 (stereo not drawn)	-3%	-1%	0%	0
COc1ccccc1-c1cc(C(F)(F)F)c(C#N)c(=O)[nH]1	x	3%	-3%	-7
O=C(Nc1cc(Br)ccc1O)C1CC(c2c(F)cccc2Cl)=NO1 (stereo not drawn)	3%	-16%	8.9µM*	-19
COc1cc2oc3cc(C#Cc4ccc(N)cc4)ccc3c(=O)c2cc1OC	-5%	x	4µM*	x
COC(=O)c1c(N2C(=O)CC(Sc3ccccc3C(=O)O)C2=O)sc(C)c1C (stereo not drawn)	-2%	-10%	-1%	-14
Cc1ccc(OC(C)C(=O)Nc2ccccc2C(=O)N2CCOCC2)cc1 (stereo not drawn)	6%	-3%	2%	15
SMILES	TCR act	PKM2 activator	uPA surface inh	TSHR antagonist
C=C1C(=O)C23C(O)C1CCC2C12CCCC(C)(COC(C)=O)C1C(O)C3(O)OC2 (stereo not drawn)	2%	x	-10%	x
Cc1cc(C)c(C(=O)COC(=O)Cn2c(C)csc2=O)cc1C	5%	-6%	-2%	5
COc1ccc(NC(=O)CCN2C(=O)C3C4CCC(C4)C3C2=O)cc1 (stereo not drawn)	16%[46.1 µM]	-17%	-4%	28
CCN1CCN(C(=O)/C(=C/c2ccco2)NC(=O)c2ccccc2)CC1	1%	x	8%	-4
CC(=O)C1=C(O)C(=O)N(CC(=O)O)C1c1ccccc1Cl (stereo not drawn)	3%	1%	11%	-4
Cc1cc(C)cc(C(=O)NC(CC(N)=O)c2ccc(NCCN3CCOCC3)c([N+](=O)[O-])c2)c1 (stereo not drawn)	1%	3%	4%	29
COC(=O)CSC1=C(C#N)C(c2ccccc2F)CC(=O)N1 (stereo not drawn)	-2%	28µM*	u	-4
COc1cc(OC)cc(-c2nnc(Nc3nc4c(F)cccc4s3)o2)c1	-5%	7.1µM*	-19%	x
Cn1cccc1/C=C1\SC(=Nc2ccc(O)cc2)NC1=O	6%	2%	u	3
COc1cc(/C=C(\C#N)C(=O)Nc2ccc3c(c2)OCCO3)ccc1O	-2%	u	10µM*	-35
C=CCNC(=O)c1ccc2c3n(nc2c1)-c1ccccc1CO3	-1%	-19%	1.4µM*	4
COc1cccc(NC(=O)CCc2nc(-c3ccccc3F)no2)c1	2%	26%	x	-2
Cn1ccc2cc(-c3ccc4ncnc(NCc5cccs5)c4c3)ccc21	-6%	x	7.9µM*	-3
COc1ccc(Nc2nc(-c3sc(C)nc3C)cs2)c(OC)c1	-2%	5%[11.5 µM]	4.5µM*	-27
Cc1cc2oc(=O)sc2cc1NS(=O)(=O)c1cccc2cccnc12	-1%	32µM*	0%	-12
Cc1nc(SCC(=O)c2ccccc2)c(C#N)c(-c2ccco2)c1C(=O)NCc1ccco1	2%	25µM*	-1%	-5
COc1cc(-c2noc(C)c2C#Cc2ccsc2)cc(OC)c1OC	-4%	-2%	2µM*	6
Cc1ccc(C)c(CSc2ccc3nnc(-c4ccccn4)n3n2)c1	-1%	u	-1%	0
O=C(O)c1ccccc1NS(=O)(=O)c1cccc(-n2sc3ccccc3c2=O)c1	1%	2.5µM*	-3%	-42
C/C=C\C=C\C(=O)N1CC2(CC(c3cccc(NC(=O)COc4ccc(Cl)cc4)c3)=NO2)C[C@H]1C(N)=O (stereo partly drawn)	-1%	16µM*	u	1
Cc1ccc(NC(=O)NCCCl)cc1S(=O)(=O)N1CCOCC1	-1%	-2%	6%	-5
Cc1ccc(S(=O)(=O)NCC(=O)OCC(=O)Nc2cccc(S(=O)(=O)N3CCOCC3)c2)cc1	-1%	x	-16%	1
O=C(Cc1cccs1)N1CCN(S(=O)(=O)c2ccc(Br)cc2)CC1	5%	3.2µM*	-5%	10
COc1ccc(CN2C(=O)c3cccnc3C2=O)cc1S(=O)(=O)NC1CCCCC1C (stereo not drawn)	-6%	-2%	0%	20
COc1cccc(OC)c1OC(=O)/C=C/c1ccc(C)o1	-3%	1%	-1%	-21
Cc1ccc(-c2cc(C(=O)N3CCN(c4ncccn4)CC3)c3cc(Br)ccc3n2)o1	-2%	8.9µM*	-2%	-6
CCCC(=NC(C)CC)C1=C(O)CC(c2ccccc2)CC1=O (stereo not drawn)	1%	-1%	-1%	-88*
CCCNC(=O)C(Cc1ccccc1)NC(=O)Cc1ccccc1 (stereo not drawn)	3%	x	2%	15
